Test [1] can be described thus: qHTS assay to identify small molecule antagonists of the thyroid receptor (TR) signaling pathway (AID 743065). Note: nearly all actives have a fitted effect of over 55% in size. Note: potency is the fitted concentration of half-maximal effect. Summed up:
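Antagonism measured as loss of luciferase signal in GH3 cells stably carrying a TRE-luciferase reporter, co-treated with compound and T3 (1 nM final) for 23.5 h at 37 C. Viability was read in the same well by CellTiter-Fluor.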
For orientation: Quantitative high-throughput screening tests each substance at several concentrations.

The subject of test [2] is thyroid hormone receptor (rat, GH3 cells). As to the kind of experiment: qHTS assay to identify small molecule agonists of the thyroid receptor (TR) signaling pathway (AID 743066; calls by dose curve).
The target in test [3] is Estrogen receptor (Homo sapiens) (UniProt P03372). As to the kind of experiment: qHTS assay to identify small molecule agonists of the estrogen receptor alpha (ER-alpha) signaling pathway (AID 743075; calls by dose curve).
Test [4] has the same target. Description: qHTS assay to identify small molecule agonists of the estrogen receptor alpha (ER-alpha) signaling pathway using the BG1 cell line (AID 743079). Note: nearly all actives have a fitted effect of over 20% in size. Note: potency is the fitted concentration of half-maximal effect. To be noted: BG1Luc4E2 cells, ERE-luciferase agonist, 22 h; activation: at 70.3 µM (top of the series).
Test [5] in a line: qHTS assay to identify small molecule antagonists of the estrogen receptor alpha (ER-alpha) signaling pathway using the BG1 cell line (AID 743080; calls by dose curve; note: nearly all actives have a fitted effect of over 25% in size; note: potency is the fitted concentration of half-maximal effect). Summed up:
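Antagonist mode: compounds in DMSO were pinned onto BG1-Luc-4E2 cells alongside 17beta-estradiol agonist, incubated 21.5 h, and ERE-driven luciferase measured with ONE-Glo. Cytotoxicity was multiplexed using CellTiter-Fluor fluorescence.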

Test [6] in a line: qHTS assay to identify small molecule antagonists of the estrogen receptor alpha (ER-alpha) signaling pathway using the BG1 cell line - cell viability counter screen (AID 743081).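 Note: compound given together with 17beta-estradiol as the ER stimulus; nearly all actives have a fitted effect of over 45% in size.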 Note: potency is the fitted concentration of half-maximal effect.
The nature of test [7]: qHTS assay to identify aromatase inhibitors - cell viability counter screen (AID 743084).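 Note: cells stimulated with testosterone during compound exposure; nearly all actives have a fitted effect of over 55% in size.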 Note: potency is the fitted concentration of half-maximal effect.
For a further test, the target named is Aromatase (Homo sapiens) (UniProt P11511). Description: qHTS assay to identify aromatase inhibitors (AID 743083). Note: nearly all actives have a fitted effect of over 55% in size. Note: potency is the fitted concentration of half-maximal effect.
The target of test [8] is Estrogen receptor (Homo sapiens) (UniProt P03372). As to the kind of experiment: qHTS assay to identify small molecule antagonists of the estrogen receptor alpha (ER-alpha) signaling pathway (AID 743069; active = well fitted curve in the direction sought with a large enough effect in the signal ratio in the repeat runs, not every such curve was filed as active; inconclusive = weak or mixed curves, or effect the other way; inactive = no such curve, though single readings can be large or run the other way; the % refers to the signal ratio; note: potency is the fitted concentration of half-maximal effect). In short, it runs like this: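 Fluorescence intensity from a beta-lactamase FRET substrate served as the read-out. Cells: HEK293 with stably integrated ER-alpha-UAS-bla reporter. Agonist 17beta-estradiol was co-added with compounds; incubation 18 hr at 37C, substrate 2 hr at room temperature.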

A short description of test [9]: qHTS assay to identify small molecule antagonists of the estrogen receptor alpha (ER-alpha) signaling pathway - cell viability counter screen (AID 743074; calls by dose curve; note: nearly all actives have a fitted effect of over 45% in size; note: potency is the fitted concentration of half-maximal effect).

Values joined by “and” are separate entries in the source; they are usually repeats but may differ in a detail not shown here. Equal entries are not always repeated. Some compounds were tested as several samples or in several runs, with calls that do not always agree. Active and inactive are the calls of the source. Unless noted, calls come from the whole dose curve; as a rule, active = well fitted curve in the direction sought with a large enough effect in the repeat runs; inconclusive = weak or mixed curves; inactive = no such curve, though single readings can be large; an effect the other way counts as inactive or inconclusive.

Chain of Estrogen receptor (Homo sapiens) (P03372 whole entry, looked up): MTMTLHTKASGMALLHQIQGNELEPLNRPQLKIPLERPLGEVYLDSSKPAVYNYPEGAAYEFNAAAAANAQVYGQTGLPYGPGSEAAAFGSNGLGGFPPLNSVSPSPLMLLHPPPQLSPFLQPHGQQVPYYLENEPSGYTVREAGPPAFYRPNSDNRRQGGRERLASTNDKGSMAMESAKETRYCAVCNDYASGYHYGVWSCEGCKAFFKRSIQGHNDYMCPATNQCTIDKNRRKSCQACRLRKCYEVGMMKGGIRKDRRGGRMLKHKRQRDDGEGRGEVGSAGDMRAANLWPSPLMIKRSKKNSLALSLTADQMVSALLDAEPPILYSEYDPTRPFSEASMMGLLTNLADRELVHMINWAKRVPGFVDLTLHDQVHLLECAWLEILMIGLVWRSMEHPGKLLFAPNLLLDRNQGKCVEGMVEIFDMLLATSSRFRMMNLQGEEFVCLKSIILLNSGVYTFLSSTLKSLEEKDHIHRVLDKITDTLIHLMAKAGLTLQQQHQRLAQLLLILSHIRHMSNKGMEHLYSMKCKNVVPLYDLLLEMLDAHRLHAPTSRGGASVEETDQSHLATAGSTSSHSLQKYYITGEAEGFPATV
Chain of Aromatase (Homo sapiens) (P11511 whole entry, looked up): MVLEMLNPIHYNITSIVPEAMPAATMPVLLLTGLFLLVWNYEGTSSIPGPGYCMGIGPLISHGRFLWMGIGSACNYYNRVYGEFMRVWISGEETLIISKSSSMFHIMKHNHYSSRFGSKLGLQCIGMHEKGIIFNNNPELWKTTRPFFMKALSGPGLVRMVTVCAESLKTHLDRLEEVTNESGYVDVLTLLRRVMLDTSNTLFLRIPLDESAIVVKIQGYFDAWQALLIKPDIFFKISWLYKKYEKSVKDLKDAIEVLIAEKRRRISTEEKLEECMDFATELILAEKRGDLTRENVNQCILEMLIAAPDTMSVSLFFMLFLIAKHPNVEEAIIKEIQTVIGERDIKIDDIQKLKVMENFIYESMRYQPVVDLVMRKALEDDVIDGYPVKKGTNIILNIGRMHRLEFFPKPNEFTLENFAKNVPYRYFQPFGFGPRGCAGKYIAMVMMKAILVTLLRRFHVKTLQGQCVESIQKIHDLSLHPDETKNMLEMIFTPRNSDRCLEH

In the case of `Nc1nc(Cl)nc2c1ncn2[C@@H]1O[C@H](CO)[C@@H](O)[C@@H]1F`, the figures for the Potency in [1] and in [5] were 0.133 µM (active) and 3.76 µM (active), respectively. Further, the result in [2] was inactive. Further, the Potency entry in [3], in test [4], in test [6] and in test [7] was “inactive” each time.
As to `C[Si]1(C)O[Si](C)(C)O[Si](C)(C)O1`, the Potency entry (in test [1]; in test [6]; in the test with Aromatase (Homo sapiens); in test [7]) was “inactive” throughout. The result in test [2] was inactive.
On to `NC(=O)N(O)[C@@H]1C=C[C@H](Oc2cccc(Oc3ccc(F)cc3)c2)C1`, for which the Potency in test [1] was 68.6 µM (active); in test [4], 13.7 µM (active); in [5] it was 77 µM (active). Further, the Potency entry in test [8], in test [9], in test [3], in test [6] and in [7] was “inactive” throughout.
As for `NC(=O)N(O)[C@@H]1COc2cc(OCc3ccccc3)ccc21`, the Potency in test [1] was 61.1 µM (active). Also, the Potency result (in [9]; in test [3]; in test [6]; with Aromatase (Homo sapiens); in [7]) was “inactive” throughout.
For the molecule `CC1=NN(c2ccc(C(=O)O)cc2)C(=O)C1`, the Potency result (in test [1]; in test [9]; in [6]; with Aromatase (Homo sapiens); in test [7]) was “inactive” in each case.
As for `COCCOC(=O)C1=C(C)NC(C)=C(C(=O)OC/C=C/c2ccccc2)C1c1cccc([N+](=O)[O-])c1` (stereo not given), the Potency in [1] is 11.9 µM (active); in test [8], 23.9 µM [inconclusive] (active). Also, the Potency result in test [9], in test [3], in test [5] and in test [6] was “inactive” in each case.
Turning to `CC(=O)Oc1ccc2c(c1)CC[C@@H]1[C@@H]2CC[C@]2(C)[C@@H](O)CC[C@@H]12`, the Potency in test [1] is 26.6 µM (active). The Potency result (in test [9]; in [6]; with Aromatase (Homo sapiens); in [7]) was “inactive” in each case.
On to `CCCCC(CC)C(=O)OCCOCCOCCOCCOC(=O)C(CC)CCCC` (stereo not given), for which the molecule was called inactive in test [2]. The Potency result in test [8], in test [9], in [3], in test [4] and in [6] was “inactive” in each case.
Take `CCc1nn(CCCN2CCN(c3cccc(Cl)c3)CC2)c(=O)n1CCOc1ccccc1`: the Potency in test [1] is 11.9 µM (active) and 26.6 µM (active); in test [9] it was 23.9 µM (active); in test [6], 29.8 µM (active) and inactive; in the test with Aromatase (Homo sapiens), 29.8 µM (active) and 33.5 µM (active); in test [7], 29.8 µM (active). Besides, the Potency entry in [3] is “inactive”.
Take `CCCCOC(=O)CCS`: the Potency entry in test [1], in [9], in [3], in test [6] and in [7] was “inactive” throughout.
Regarding `CCNC(=O)N1CCN(CCCC(c2ccc(F)cc2)c2ccc(F)cc2)CC1`, the Potency in test [1] was 21.1 µM (active); in [9], 16.9 µM (active); in [6] it was 29.8 µM (active). Besides, the Potency entry in test [3] was “inactive”.
Regarding `Cc1c(C(=O)NN2CCCCC2)nn(-c2ccc(Cl)cc2Cl)c1-c1ccc(Cl)cc1`, in [1], the Potency was 11.9 µM (active). The Potency result (in [3]; in [4]; in test [5]; in test [6]; in the test with Aromatase (Homo sapiens); in [7]) was “inactive” in each case.
As to `COc1cc2c(N3CCN(C(=O)Nc4ccc(OC(C)C)cc4)CC3)ncnc2cc1OCCCN1CCCCC1`, the Potency in [1] is 13.3 µM (active). Moreover, the Potency entry (in [8]; in test [9]; in test [4]; in the test with Aromatase (Homo sapiens); in [7]) was “inactive” each time.
Regarding `CNC(=S)NC`, the outcome in test [2] was inactive. Also, the Potency result (in test [8]; in test [9]; in test [3]; in test [4]; in test [6]; with Aromatase (Homo sapiens)) was “inactive” in each case. The Potency entry in test [7] is “inactive”.
As to `CCCc1c(OCCCOc2ccc(OCC(=O)O)cc2)ccc(C(C)=O)c1O`, the molecule was called inactive in [2]. For the same molecule, the Potency entry in test [9], in [3], in [4], in test [5], in test [6] and in test [7] was “inactive” throughout.
Turning to `O=c1[nH]c2ccc(S(=O)CCN3CCC(Cc4ccc(F)cc4)CC3)cc2o1` (stereo not given), the molecule was called inactive in [2]. For the same molecule, the Potency result (in [8]; in test [9]; in test [3]; with Aromatase (Homo sapiens); in test [7]) was “inactive” each time. Further, in test [4], the Potency was 12.2 µM (active).
Regarding `Cc1nccn1-c1ccc(Sc2cccc(C3(C(N)=O)CCOCC3)c2)cc1`, the results for the Potency (in [1]; in test [5]; with Aromatase (Homo sapiens)) were 4.86 µM (active), 1.93 µM (active) and 54.5 µM (active), respectively. Further, the Potency entry in [9], in [6] and in test [7] was “inactive” in each case.
As to `CNCCCC1c2ccccc2C=Cc2ccccc21`, the Potency in test [1] was 11.4 µM (active). The Potency result in [8], in test [9], in [3], in test [4], in test [5] and in [6] was “inactive” throughout. In addition, the Potency entry (in the test with Aromatase (Homo sapiens); in [7]) was “inactive” each time.
On to `OC(CCCN1CCCCC1)(c1ccccc1)c1ccccc1`, for which the call in test [2] was inactive. For the same molecule, the Potency entry (in test [8]; in test [3]; in [4]; in the test with Aromatase (Homo sapiens); in test [7]) was “inactive” in each case.
Regarding `O=C(N[C@@H](c1ccccc1)[C@@H]1CCCCN1)c1cccc(C(F)(F)F)c1Cl`, the Potency is 27.3 µM (active) in test [1] and 38.6 µM (active) with Aromatase (Homo sapiens). Further, the Potency entry in test [9] and in test [3] was “inactive” in each case.
On to `COc1cc2ncnc(Nc3ccc(F)c(Cl)c3)c2cc1OCCCN1CCOCC1`, for which the Potency in test [1] was 10.6 µM (active); in [8], 16.9 µM [inhibitor] (active). For the same molecule, the Potency entry (in test [9]; in test [3]; with Aromatase (Homo sapiens)) was “inactive” in each case.
As for `Cc1cc2nc3ccc(=[N+](C)C)cc-3sc2cc1N`, the Potency in [1] was 21.1 µM (active); with Aromatase (Homo sapiens), 5.31 µM (active); in [7] it was 26.6 µM (active). Also, the Potency result in [9], in [3] and in test [6] was “inactive” each time.
Consider `COc1cc2c(cc1OC)-c1cc(=Nc3c(C)cc(C)cc3C)n(C)c(=O)n1CC2`, for which the Potency in test [1] was 18.8 µM (active); in the test with Aromatase (Homo sapiens), 26.6 µM (active); in [7], 26.6 µM (active). The Potency entry in test [3] was “inactive”.
For `Fc1ccccc1[C@@H](F)COC1CCC(Nc2ncnc3[nH]ncc23)CC1` (stereo not given in full), the figures for the Potency (in test [1]; with Aromatase (Homo sapiens)) were 48.6 µM (active) and 24.3 µM (active), respectively. The Potency result in test [9], in test [6] and in [7] was “inactive” throughout.
As to `CCN(Cc1cccc(S(=O)(=O)O)c1)c1ccc(C(=C2C=CC(=[N+](CC)Cc3cccc(S(=O)(=O)[O-])c3)C=C2)c2ccccc2)cc1`, the molecule was classed as inactive in test [2]. The Potency entry in [8], in test [9], in [3], in [4], in test [5] and in test [6] was “inactive” throughout. Also, the Potency result (in the test with Aromatase (Homo sapiens); in [7]) was “inactive” each time.
Regarding `O=C(Nc1ccccc1)Nc1ccccc1`, the molecule was called inactive in test [2]. The Potency result (in test [8]; in test [9]; in test [3]; in [6]; with Aromatase (Homo sapiens); in test [7]) was “inactive” in each case. Besides, in test [4], the Potency is 19.4 µM (active).
